inhibition, activation and activation (reported as inhibition) data for 19 molecules are collected here from PubChem BioAssay.

Unmarked numbers belong to inactive results. The list shows a part of the results. The source made the active and inactive calls.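 How the source made its calls, unless noted: active means mean activation over triplicate exceeds the hit threshold set in the earlier primary screen (cut at about 20% in these data); inactive means the rest.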

Experiment [1] has as its target Serine protease HTRA1 (Homo sapiens) (UniProt Q92743). Description: HTRA1 protease inhibitors, retest, confirmation, biochemical, fluorescence polarization (AID 540248;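 active means mean inhibition over three repeats above a set limit taken from the earlier primary screen, cut at about 37% in these data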;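 further: 0% = HTRA1 with DMSO and 100% = wells lacking HTRA1; inhibitors block probe binding so polarization drops and inhibition rises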). The following applies: recombinant HTRA1, FP-rhodamine activity-based probe, at 5.96 µM, active compounds read high. (Fluorescence polarisation rises when a labelled molecule tumbles more slowly, as on binding a larger partner.)

In experiment [2] the test system is transactivating tegument protein VP16 (Human herpesvirus 1). As to the kind of experiment: VP16 transactivation reporter inhibitors, counter-screen for SRC2 inhibitor project, cell-based, luminescence, single concentration (AID 652007; in the data active means inhibition above about 36%). Conditions: cell-based VP16 transactivation luciferase reporter, at 8.9 µM, active compounds read high. On the technique in general: The purpose of a counterscreen is to sort out artefacts and off-target activity.

Experiment [3] concerns the target Nuclear receptor coactivator 2 (Homo sapiens) (UniProt Q15596). As to the kind of experiment: SRC2 coactivator transcriptional activity inhibitors, confirmation, cell-based, luminescence, HEK293, triplicate (AID 652008;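 active means mean inhibition above 46.5%, the solvent-only control mean plus 3 SD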;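 further: 0% = DMSO-treated cells and 100% = Gossypol at 36 µM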). The following applies: HEK293 GAL4-SRC2 luciferase reporter, at 8.9 µM, active compounds read high. Background: In a reporter assay the amount or activity of a reporter protein is the signal.

Experiment [4] has as its target Oxytocin receptor (Homo sapiens) (UniProt P30559). Description: human OXTR agonists, confirmation, fluorescence, CHO-OTR cells, triplicate (AID 434963;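 active means mean activation above about 20% derived from the earlier single-dose screen, limit read from the data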;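 further: peak over minimum fluorescence ratio per well during a 100 second FLIPR read; 0% = DMSO alone and 100% = oxytocin high control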). The following applies: Fluo-8 calcium fluorescence, agonist, at 3 µM, active compounds read high.
For experiment [5], the target named is Vasopressin V1a receptor (Homo sapiens) (UniProt P37288). As to the kind of experiment: V1a receptor agonists, calcium signal, counter-screen for OXTR agonist project, triplicate, fluorescence, CHO-V1R cells (AID 434991).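 Further: peak over basal fluorescence ratio within a 100 second read; 0% = DMSO alone and 100% = 3 nM vasopressin.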 The following applies: Fluo-8 calcium fluorescence, at 3 µM, active compounds read high.
Sequence of Vasopressin V1a receptor (Homo sapiens) (P37288 whole entry, looked up): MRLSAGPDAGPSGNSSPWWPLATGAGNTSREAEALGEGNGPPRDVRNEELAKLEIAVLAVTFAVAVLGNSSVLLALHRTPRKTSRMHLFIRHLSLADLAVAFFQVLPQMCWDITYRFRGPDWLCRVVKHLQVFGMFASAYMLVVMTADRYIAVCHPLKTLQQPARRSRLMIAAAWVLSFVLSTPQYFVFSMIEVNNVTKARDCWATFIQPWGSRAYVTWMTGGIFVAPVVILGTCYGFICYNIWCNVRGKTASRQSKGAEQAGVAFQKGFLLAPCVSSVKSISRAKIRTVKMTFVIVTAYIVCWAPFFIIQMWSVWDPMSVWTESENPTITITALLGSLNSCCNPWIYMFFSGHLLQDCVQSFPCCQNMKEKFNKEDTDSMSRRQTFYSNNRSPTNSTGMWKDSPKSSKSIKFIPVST
Experiment [6] deals with Lytic switch protein BZLF1 (Epstein-Barr virus (strain B95-8)) (UniProt P03206). As to the kind of experiment: EBV Zta binding to ZRE DNA, inhibitors, confirmation, biochemical, fluorescence polarization, triplicate (AID 2361;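 active means mean inhibition across triplicate runs above the hit threshold derived for the original primary screen, cut at about 33% in these data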;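 further: 0% = Zta with DMSO and 100% = wells lacking Zta protein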). The following applies: at 11.1 µM, active compounds read high.
Sequence of Lytic switch protein BZLF1 (Epstein-Barr virus (strain B95-8)) (P03206 whole entry, looked up): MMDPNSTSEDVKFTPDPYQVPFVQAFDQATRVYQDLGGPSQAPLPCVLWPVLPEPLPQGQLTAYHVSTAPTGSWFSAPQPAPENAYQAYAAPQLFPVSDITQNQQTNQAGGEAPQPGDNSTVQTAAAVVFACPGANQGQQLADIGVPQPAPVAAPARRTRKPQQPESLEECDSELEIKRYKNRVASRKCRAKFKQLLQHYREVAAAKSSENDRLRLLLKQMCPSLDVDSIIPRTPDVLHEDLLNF
The subject of experiment [7] is Epstein-Barr virus nuclear antigen 1 (EBNA-1), Human herpesvirus 4. As to the kind of experiment: EBNA-1 DNA-binding inhibition, counter-screen for ZTA inhibitor project, biochemical, fluorescence polarization (AID 2362; call rule not given here). The following applies: at 14.8 µM, active compounds read high.
The target in experiment [8] is Galanin receptor type 2 (Homo sapiens) (UniProt O43603). As to the kind of experiment: GALR2 antagonists, retest of hits, confirmation, cell-based (AID 866; in the data active means inhibition above about 27%;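 further: cells stimulated with galanin at about its EC80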). The following applies: GALR2-expressing cells, antagonist mode, at 4 µM, active compounds read high.
The nature of experiment [9]: inhibitors of NFAT-driven beta-lactamase reporter, confirmation, counter-screen for GALR2 antagonist project, CHO NFAT-bla cells, FRET readout (AID 867;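 active means inhibition above the mean inhibition across tested compounds plus 3 SD, cut at about 27% in these data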;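 further: 0% = 500 nM thapsigargin stimulated wells and 100% = unstimulated BSA only wells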). The following applies: thapsigargin-stimulated, at 4.2 µM, active compounds read high.
The target in experiment [10] is Glutathione S-transferase omega-1 (Homo sapiens) (UniProt P78417). As to the kind of experiment: GSTO1 inhibitor hit confirmation, counter-screen for RBBP9 inhibitor project, biochemical, fluorescence polarization, triplicate (AID 2176;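 active means inhibition above the primary screen's cutoff, its mean inhibition plus 3 SD, cut at about 35% in these data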;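 further: loss of polarization as inhibitors block binding of rhodamine sulfonate ester activity probe; 0% = GSTO1 with DMSO and 100% = wells lacking GSTO1 enzyme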). The following applies: recombinant GSTO1, probe fluorescence polarization; at 5.96 µM; active compounds read high.
Sequence of Glutathione S-transferase omega-1 (Homo sapiens) (P78417 whole entry, looked up): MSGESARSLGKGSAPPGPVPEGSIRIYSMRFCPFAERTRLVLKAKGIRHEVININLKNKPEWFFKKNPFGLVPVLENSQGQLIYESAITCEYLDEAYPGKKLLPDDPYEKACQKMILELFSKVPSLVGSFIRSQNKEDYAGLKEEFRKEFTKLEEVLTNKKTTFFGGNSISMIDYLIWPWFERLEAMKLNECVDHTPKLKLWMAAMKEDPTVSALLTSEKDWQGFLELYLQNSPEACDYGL
For experiment [11], the target named is Photoreceptor-specific nuclear receptor (Homo sapiens) (UniProt Q9Y5X4). Description: NR2E3 agonists, confirmation, biochemical, TR-FRET (AID 2379; in the data active means activation above about 20%). Conditions: cell-free NR2E3 corepressor release, 5 h, at 3.98 µM, active compounds read high.
Sequence of Photoreceptor-specific nuclear receptor (Homo sapiens) (Q9Y5X4 whole entry, looked up): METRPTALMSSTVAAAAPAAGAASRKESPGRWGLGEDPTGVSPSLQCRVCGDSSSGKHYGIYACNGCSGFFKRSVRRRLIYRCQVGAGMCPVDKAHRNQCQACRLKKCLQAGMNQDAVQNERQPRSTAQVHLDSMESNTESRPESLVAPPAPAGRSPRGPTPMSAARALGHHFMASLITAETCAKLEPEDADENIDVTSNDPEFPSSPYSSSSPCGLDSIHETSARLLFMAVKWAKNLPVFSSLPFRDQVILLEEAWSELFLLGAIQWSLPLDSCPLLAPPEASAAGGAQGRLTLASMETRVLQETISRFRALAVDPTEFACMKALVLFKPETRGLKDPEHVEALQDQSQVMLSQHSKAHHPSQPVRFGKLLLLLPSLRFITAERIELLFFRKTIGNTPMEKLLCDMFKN
The target in experiment [12] is Peroxisome proliferator-activated receptor gamma (Homo sapiens) + Nuclear receptor corepressor 2 (Homo sapiens) (UniProt P37231+Q9Y618). Description: agonists of PPARg-NCOR2 corepressor interaction, counter-screen for NR2E3 agonist project, biochemical, TR-FRET (AID 504787; in the data active means inhibition above about 20%;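 further: 0% = DMSO vehicle and 100% = wells without protein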). Conditions: TR-FRET PPARg-NCOR2 coregulator interaction, at 3.98 µM, active compounds read high.
Sequence of Peroxisome proliferator-activated receptor gamma (Homo sapiens) + Nuclear receptor corepressor 2 (Homo sapiens) (P37231 whole entry, looked up, the tested form may be a part): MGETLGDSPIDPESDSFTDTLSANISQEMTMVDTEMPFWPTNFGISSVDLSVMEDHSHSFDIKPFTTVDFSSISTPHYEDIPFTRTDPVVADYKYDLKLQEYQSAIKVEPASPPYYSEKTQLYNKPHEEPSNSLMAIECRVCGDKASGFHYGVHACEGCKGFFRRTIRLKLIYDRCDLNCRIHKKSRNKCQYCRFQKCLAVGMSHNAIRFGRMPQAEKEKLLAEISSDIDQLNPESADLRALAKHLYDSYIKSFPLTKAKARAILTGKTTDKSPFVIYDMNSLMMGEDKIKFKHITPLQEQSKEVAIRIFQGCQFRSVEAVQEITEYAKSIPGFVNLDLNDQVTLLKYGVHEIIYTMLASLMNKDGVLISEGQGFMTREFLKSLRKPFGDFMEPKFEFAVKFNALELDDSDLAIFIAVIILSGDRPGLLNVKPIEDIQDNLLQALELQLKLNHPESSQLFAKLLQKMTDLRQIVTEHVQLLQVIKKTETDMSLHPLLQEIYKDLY
Sequence of Peroxisome proliferator-activated receptor gamma (Homo sapiens) + Nuclear receptor corepressor 2 (Homo sapiens) (Q9Y618 whole entry, looked up, the tested form may be a part): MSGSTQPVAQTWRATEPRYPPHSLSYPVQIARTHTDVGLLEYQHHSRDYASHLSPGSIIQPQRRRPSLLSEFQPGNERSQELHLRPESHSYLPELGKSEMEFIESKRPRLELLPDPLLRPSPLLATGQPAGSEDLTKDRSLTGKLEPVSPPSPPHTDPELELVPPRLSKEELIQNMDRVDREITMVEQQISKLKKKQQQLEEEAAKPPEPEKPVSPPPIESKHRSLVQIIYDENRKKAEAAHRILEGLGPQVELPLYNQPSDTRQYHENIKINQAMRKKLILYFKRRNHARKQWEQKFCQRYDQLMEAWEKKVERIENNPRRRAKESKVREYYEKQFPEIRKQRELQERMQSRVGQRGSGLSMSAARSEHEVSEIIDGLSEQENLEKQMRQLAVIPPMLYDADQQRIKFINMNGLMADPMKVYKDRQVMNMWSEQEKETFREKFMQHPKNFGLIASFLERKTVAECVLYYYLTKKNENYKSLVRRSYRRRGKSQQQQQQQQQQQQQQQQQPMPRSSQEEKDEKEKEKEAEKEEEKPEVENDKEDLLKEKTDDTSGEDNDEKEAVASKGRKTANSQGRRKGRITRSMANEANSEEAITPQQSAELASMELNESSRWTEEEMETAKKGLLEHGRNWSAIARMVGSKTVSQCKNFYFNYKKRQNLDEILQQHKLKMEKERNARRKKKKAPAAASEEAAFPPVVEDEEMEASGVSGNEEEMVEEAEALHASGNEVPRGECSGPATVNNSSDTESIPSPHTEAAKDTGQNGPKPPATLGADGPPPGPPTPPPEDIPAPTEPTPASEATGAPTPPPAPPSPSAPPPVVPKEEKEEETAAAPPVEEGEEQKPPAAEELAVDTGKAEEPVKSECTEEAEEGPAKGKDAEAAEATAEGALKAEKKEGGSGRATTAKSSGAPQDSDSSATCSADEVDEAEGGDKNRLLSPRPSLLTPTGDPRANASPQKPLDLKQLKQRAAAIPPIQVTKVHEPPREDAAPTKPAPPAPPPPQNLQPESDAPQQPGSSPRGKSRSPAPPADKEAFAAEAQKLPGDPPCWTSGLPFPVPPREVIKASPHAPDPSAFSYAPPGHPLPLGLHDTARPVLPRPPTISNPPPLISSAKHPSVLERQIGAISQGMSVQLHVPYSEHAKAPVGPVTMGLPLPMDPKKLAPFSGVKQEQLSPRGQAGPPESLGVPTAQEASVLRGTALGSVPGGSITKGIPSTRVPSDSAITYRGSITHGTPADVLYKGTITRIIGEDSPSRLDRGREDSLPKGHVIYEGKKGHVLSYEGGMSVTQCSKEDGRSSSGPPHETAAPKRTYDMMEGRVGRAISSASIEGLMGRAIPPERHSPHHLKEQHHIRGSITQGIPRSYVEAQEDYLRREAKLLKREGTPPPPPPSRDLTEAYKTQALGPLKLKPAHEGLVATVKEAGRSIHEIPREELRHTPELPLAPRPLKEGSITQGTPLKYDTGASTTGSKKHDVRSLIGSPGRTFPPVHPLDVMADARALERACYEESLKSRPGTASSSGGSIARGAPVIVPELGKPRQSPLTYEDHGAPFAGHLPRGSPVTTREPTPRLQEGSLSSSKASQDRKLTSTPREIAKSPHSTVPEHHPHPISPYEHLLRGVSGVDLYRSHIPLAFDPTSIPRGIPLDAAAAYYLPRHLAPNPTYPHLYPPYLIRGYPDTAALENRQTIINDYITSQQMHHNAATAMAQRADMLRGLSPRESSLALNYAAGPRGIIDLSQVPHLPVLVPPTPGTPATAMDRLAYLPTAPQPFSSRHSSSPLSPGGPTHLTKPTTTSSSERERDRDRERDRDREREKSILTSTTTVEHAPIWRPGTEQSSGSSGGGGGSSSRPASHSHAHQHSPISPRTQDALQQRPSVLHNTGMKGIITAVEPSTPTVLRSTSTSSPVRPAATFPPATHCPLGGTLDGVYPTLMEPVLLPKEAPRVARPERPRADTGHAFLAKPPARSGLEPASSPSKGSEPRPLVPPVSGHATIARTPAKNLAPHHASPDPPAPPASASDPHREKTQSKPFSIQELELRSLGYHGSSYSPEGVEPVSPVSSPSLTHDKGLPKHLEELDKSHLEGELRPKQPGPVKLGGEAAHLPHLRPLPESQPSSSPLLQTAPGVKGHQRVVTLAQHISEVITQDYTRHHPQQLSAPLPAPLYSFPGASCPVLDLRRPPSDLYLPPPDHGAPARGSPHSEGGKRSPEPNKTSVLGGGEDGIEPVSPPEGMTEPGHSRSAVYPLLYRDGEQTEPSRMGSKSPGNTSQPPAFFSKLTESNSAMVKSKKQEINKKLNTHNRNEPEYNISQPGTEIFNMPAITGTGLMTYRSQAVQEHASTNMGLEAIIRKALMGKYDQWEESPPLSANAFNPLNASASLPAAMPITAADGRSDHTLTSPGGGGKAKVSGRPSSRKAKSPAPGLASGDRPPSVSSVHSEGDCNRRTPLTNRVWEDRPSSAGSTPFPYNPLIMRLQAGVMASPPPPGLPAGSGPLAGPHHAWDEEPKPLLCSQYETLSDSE
Experiment [13] in a line: Gal4-VP16 luciferase reporter inhibitors, counter-screen for COUP-TFII antagonist project, cell-based, luminescence, HEK293 (AID 687007; in the data active means inhibition above about 13%). The following applies: at 8.5 µM, active compounds read high.
For experiment [14], the target named is COUP transcription factor 2 (Homo sapiens) (UniProt P24468). Description: NR2F2 transcriptional activity inhibitors, confirmation, cell-based, luciferase reporter, HEK293, triplicate (AID 687008;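 active means mean inhibition over three repeats above a set limit taken from the earlier primary screen, cut at about 38% in these data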;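 further: 100% = cells given the luciferase reporter alone without the COUP-TF2 vector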). The following applies: HEK293 NGFI-A luciferase reporter, luminescence; at 8.5 µM; active compounds read high.

Sequence of Oxytocin receptor (Homo sapiens) (P30559 whole entry, looked up): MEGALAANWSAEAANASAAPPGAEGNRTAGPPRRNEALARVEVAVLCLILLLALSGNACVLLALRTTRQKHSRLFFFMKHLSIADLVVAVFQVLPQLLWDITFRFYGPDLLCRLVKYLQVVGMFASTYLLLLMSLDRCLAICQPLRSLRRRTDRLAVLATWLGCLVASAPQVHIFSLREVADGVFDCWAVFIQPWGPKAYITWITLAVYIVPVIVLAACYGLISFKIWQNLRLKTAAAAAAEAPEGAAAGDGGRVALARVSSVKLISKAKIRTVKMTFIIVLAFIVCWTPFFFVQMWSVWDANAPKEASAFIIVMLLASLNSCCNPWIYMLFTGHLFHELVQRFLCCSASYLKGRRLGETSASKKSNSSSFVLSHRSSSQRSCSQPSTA

In general, inhibition refers to the change of the read-out against control, counted positive when it falls. As to `Oc1ccc(CNc2ccccc2O)cc1`, the inhibition in experiment [1] is 29%.

In the case of `Cn1c(SCC(=O)N/N=C/c2ccc(O)c(O)c2)nc2ccccc21`, the inhibition in [1] was 72.4% (active).

For `CC1=CC(C)(C)Nc2ccc(OC(=O)CN3C(=O)C4CCCCC4C3=O)cc21` (stereo not drawn), the inhibition is -22.9% in experiment [2] and 27.4% in experiment [3].

For `CCCc1ccc(OCC(=O)NNC(=S)NC(=O)c2ccco2)cc1`, the values for the activation in experiment [4] and in [5] were 13.2% and 20.2%, respectively.

As to `O=C(NNC(=S)NC(=O)c1cn(-c2ccccc2)nc1-c1ccccc1)c1ccncc1`, the activation in experiment [4] was 4.81%; in experiment [5] it was 9.53%.

As to `COc1ccc(NS(=O)(=O)c2ccc(NC(=S)NC(=O)CC(C)C)cc2)cc1`, the activation in experiment [4] is 12.6%; in [5], 12.8%.

Turning to `COc1ccc(N2CCN(C(=O)CN3C(=O)COc4ccccc43)CC2)cc1`, the inhibition was -8.37% in experiment [6] and -9.94% in experiment [7].

For `C/C(=N\NS(=O)(=O)c1ccc(Cl)cc1)c1ccc(NC(=O)c2ccco2)cc1`, the activation in [4] was 17.6%; in experiment [5] it was 11.1%.

Regarding `CC1=C/C(=N\OS(=O)(=O)c2ccccc2)C=CC1=O`, the values for the inhibition in [8], in experiment [9] and in experiment [10] were 90% (active), 83.7% (active) and 7.61%, respectively.

Turning to `COc1cc(C(CCN2CCN(c3ccccc3)CC2)c2c(OC)cc(OC)c3ccc(=O)oc23)cc(OC)c1OC` (stereo not drawn), the activation in [4] was -0.33%; in experiment [5], 0.28%.

With `NC(=O)C1=C[C@H](c2csc3ccccc23)C[C@H](OCc2ccc(CO)cc2)O1`, the activation was 17.8% in experiment [4] and 10.2% in experiment [5].

Regarding `CCC(=O)Nc1ccc(Nc2nc(Cl)nc(Nc3ccc(NC(=O)CC)cc3)n2)cc1`, the inhibition was -2.63% in [6] and 5.66% in experiment [7].

For the molecule `Cc1cccc(NC(=O)c2sc3nc(N4CCOCC4)c4c(c3c2N)CCCC4)c1`, in [11], the activation (reported as inhibition) was -1.32%. For the same molecule, the inhibition in [12] was -0.47%.

For `CCOC(=O)C1=C(c2ccc(OC)cc2)C(=O)c2ccccc2C1=O`, the inhibition is 8.3% in [10], 80.8% (active) in experiment [13] and 93.5% (active) in experiment [14].

As for `CC1(C)Cc2ccccc2-c2[nH]c(=S)[nH]c(=O)c21`, the activation (reported as inhibition) in experiment [11] is 28.7% (active). Also, in experiment [12], the inhibition was 25.9% (active).

In the case of `c1ccc(C2CNCc3c2ccc2ccccc32)cc1` (stereo not drawn), the activation was 15.8% in experiment [4] and 6.47% in [5].

In the case of `O=C1C(=O)N(CCN2CCOCC2)C(c2cccc(Cl)c2)/C1=C(/O)c1ccc2c(c1)OCO2` (stereo not drawn), in [11], the activation (reported as inhibition) was 32.8% (active). Moreover, in experiment [12], the inhibition was 31.2% (active).

As for `CCOc1cc(/C=C(\C#N)c2nc(-c3cccs3)c(NC(C)=O)s2)ccc1O`, the values for the activation in [4] and in experiment [5] were 31.9% (active) and 25.4% (active), respectively.

Regarding `C=CCOc1cccc(C2C(C(=O)c3ccc(C)o3)=C(O)C(=O)N2CCCn2ccnc2)c1` (stereo not drawn), the activation (reported as inhibition) in [11] was 9.01%. Further, the inhibition in experiment [12] was 7.51%.
